Results published in PubChem BioAssay (EPA / NIEHS).
Active and inactive are the calls of the source. Rule for the calls: active = hit-call score of the fitted dose curve at least 0.9, where 1 is the maximum; inactive = score below 0.9.

Experiment: APR_HepG2_CellCycleArrest_24hr: Apredica 24-hour HepG2 Assay for Cell Cycle Arrest (AID 2282905);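 note: cell cycle arrest scored as ratio of 2N to 4N nuclear DNA content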
Conditions: imaging, actives raise or lower the signal
Procedure, shortened: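 HepG2 cells were exposed to compounds at 0.39–200 uM (ten concentrations, duplicate) in 0.5% v/v DMSO for 24 hr. After formaldehyde fixation and Triton permeabilization, Hoechst 33342-stained nuclei were imaged at 20x; DNA content was quantified, with bidirectional fitting against DMSO.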
In the case of `O=C(OCCCCCCOC(=O)c1ccccc1)c1ccccc1`, the outcome is reported as “inactive”.
For `CCCCCCCCN(C)CCCCCCCC`, the outcome was “inactive”.
With `Cc1ncc(CO)c(CO)c1O` the outcome was “inactive”.
With `Oc1ccc2ccccc2c1` the outcome was “inactive”.
In the case of `CCCCCCCCCCCC[N+](C)(C)C`, the AC50 is reported as 59 µM (active).
With `c1ccc2ccccc2c1` the outcome was “inactive”.
In the case of `CCCCCCCC[Si](OCC)(OCC)OCC`, the outcome is reported as “inactive”.
With `OC12N=C(c3ccccc3)SC1Cc1cc(Cl)ccc12` (centres undefined) the outcome was “inactive”.
For `CN1C(=O)N(c2ccccc2Br)Cc2cnc(Nc3ccc4c(c3)OCC(CO)O4)nc21` (centres undefined), the AC50 was 8.95 µM (active).
In the case of `CC(C)(C)c1csc(-c2cc3cc(OCc4ccccc4CC(=O)O)ccc3o2)n1`, the outcome is reported as “inactive”.
For `CN(C[C@@H](CC[N+]12CCC(C3CCCCC3)(CC1)CC2)c1ccc(Cl)c(Cl)c1)C(=O)c1cc(C(F)(F)F)cc(C(F)(F)F)c1`, the outcome was “inactive”.
With `CCCCCCCCCCCO` the outcome was “inactive”.
With `Clc1cc(Cl)c2c(c1)N=C1CCCCCN1C2` the outcome was “inactive”.
With `O=C(O)Cn1c(=O)n(Cc2ccc(Br)cc2F)c(=O)c2ccc(Cl)cc21` the outcome was “inactive”.
With `CC[C@@H]1C[C@H](N(Cc2cc(C(F)(F)F)cc(C(F)(F)F)c2)C(C)=O)c2cc(C(F)(F)F)ccc2N1C(=O)OC(C)C` the outcome was “inactive”.
For `CCCCCCCCOC(=O)c1cc(O)c(O)c(O)c1`, the AC50 was 14.8 µM (active).
With `CC/C(=C(/CC)c1ccc(O)cc1)c1ccc(O)cc1` the AC50 was 20.9 µM (active).
With `c1ccc2n[nH]nc2c1` the outcome was “inactive”.
With `Cc1cn([C@H]2C[C@H](N=[N+]=[N-])[C@@H](CO)O2)c(=O)[nH]c1=O` the outcome was “inactive”.
